The panel holds about 83,000 compounds, 20% with a hit somewhere; the sample as a whole holds those more often.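 Treatment: one concentration, 48 hours, 96-well format. Scoring: percent growth, with anything below 10 considered active.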 Calls of active or inactive are those of the source.
Assays:
Experiment in all cases: NCI-60 one-dose screen, 48 h (100 = growth as untreated, 0 = no growth, -100 = all killed)
NCI-H23 lung = test system: NCI-H23 lung
NCI-H226 lung = test system: NCI-H226 lung
NCI-H322M lung = test system: NCI-H322M lung
HOP-62 NSCLC = test system: HOP-62 NSCLC
NCI-H460 lung = test system: NCI-H460 lung
HOP-92 NSCLC = test system: HOP-92 NSCLC
NCI-H522 lung = test system: NCI-H522 lung
A549/ATCC NSCLC = test system: A549/ATCC NSCLC
786-0 renal = test system: 786-0 renal
COLO 205 colon = test system: COLO 205 colon
DU-145 prostate = test system: DU-145 prostate
K-562 leukemia = conditions: 10 µM unless noted
MALME-3M melanoma = test system: MALME-3M melanoma
MDA-MB-231 breast = test system: MDA-MB-231 breast
RXF 393 renal = test system: RXF 393 renal
SF-268 CNS = test system: SF-268 CNS
SF-295 CNS = test system: SF-295 CNS
SF-539 CNS = test system: SF-539 CNS
UACC-257 melanoma = test system: UACC-257 melanoma
M14 melanoma = test system: M14 melanoma

Measured: growth

CCCCCCCCc1cccc(CC(=O)Nc2ccc(C)cc2C(=O)O)c1
inactive: NCI-H23 lung; 10 µM unless noted 59.3% [25 µM] | NCI-H226 lung; 10 µM unless noted 65.3% [25 µM] | NCI-H322M lung; 10 µM unless noted 62.7% [25 µM] | HOP-62 NSCLC; 10 µM unless noted 54.8% [25 µM] | NCI-H460 lung; 10 µM unless noted 20.4% [25 µM] | HOP-92 NSCLC; 10 µM unless noted 83.8% [25 µM] | NCI-H522 lung; 10 µM unless noted 38.7% [25 µM] | A549/ATCC NSCLC; 10 µM unless noted 31.4% [25 µM] | 786-0 renal; 10 µM unless noted 34.1% [25 µM] | COLO 205 colon; 10 µM unless noted 59.1% [25 µM] | DU-145 prostate; 10 µM unless noted 59.4% [25 µM] | K-562 leukemia 28.9% [25 µM] | MALME-3M melanoma; 10 µM unless noted 67.7% [25 µM] | MDA-MB-231 breast; 10 µM unless noted 66.5% [25 µM] | RXF 393 renal; 10 µM unless noted 104% [25 µM] | SF-268 CNS; 10 µM unless noted 61.9% [25 µM] | SF-295 CNS; 10 µM unless noted 35.2% [25 µM] | SF-539 CNS; 10 µM unless noted 37.1% [25 µM] | UACC-257 melanoma; 10 µM unless noted 71.2% [25 µM]

Nc1nnc(-c2cncc(Br)c2)c(-c2c[nH]c3ccc(Cl)cc23)n1
inactive: NCI-H23 lung; 10 µM unless noted 84.5% | NCI-H226 lung; 10 µM unless noted 74% | NCI-H322M lung; 10 µM unless noted 80.9% | HOP-62 NSCLC; 10 µM unless noted 91.9% | NCI-H460 lung; 10 µM unless noted 86.9% | HOP-92 NSCLC; 10 µM unless noted 90.9% | NCI-H522 lung; 10 µM unless noted 68.1% | A549/ATCC NSCLC; 10 µM unless noted 82.9% | 786-0 renal; 10 µM unless noted 73.9% | COLO 205 colon; 10 µM unless noted 113% | DU-145 prostate; 10 µM unless noted 99.4% | K-562 leukemia 30.5% | MALME-3M melanoma; 10 µM unless noted 99.3% | MDA-MB-231 breast; 10 µM unless noted 74.7% | RXF 393 renal; 10 µM unless noted 63.5% | SF-268 CNS; 10 µM unless noted 88.6% | SF-295 CNS; 10 µM unless noted 92.4% | SF-539 CNS; 10 µM unless noted 72.5% | UACC-257 melanoma; 10 µM unless noted 108%

CC/C(=C(/c1ccc(O)cc1)c1ccc(OCCN(C)C(=O)CCOCCNC(=O)Cc2ccc3c(c2)CN([C@@H]2CCC(=O)NC2=O)C3=O)cc1)c1ccccc1
active: MDA-MB-231 breast; 10 µM -5.68%
inactive: NCI-H23 lung; 1 µM 98.2% | NCI-H23 lung; 10 µM 92.8% | NCI-H226 lung; 1 µM 93.9% | NCI-H226 lung; 10 µM 47% | NCI-H322M lung; 1 µM 88.1% | NCI-H322M lung; 10 µM 67% | NCI-H460 lung; 1 µM 130% | NCI-H460 lung; 10 µM 103% | HOP-92 NSCLC; 1 µM 22.2% | HOP-92 NSCLC; 10 µM 20.8% | NCI-H522 lung; 1 µM 92% | NCI-H522 lung; 10 µM 91.2% | A549/ATCC NSCLC; 1 µM 93.1% | A549/ATCC NSCLC; 10 µM 87.8% | 786-0 renal; 1 µM 97.2% | 786-0 renal; 10 µM 84.2% | COLO 205 colon; 1 µM 102% | COLO 205 colon; 10 µM 62.3% | DU-145 prostate; 1 µM 109% | DU-145 prostate; 10 µM 101% | MALME-3M melanoma; 1 µM 42.7% | MALME-3M melanoma; 10 µM 13.3% | MDA-MB-231 breast; 1 µM 11% | RXF 393 renal; 1 µM 104% | RXF 393 renal; 10 µM 93.8% | SF-268 CNS; 1 µM 96.5% | SF-268 CNS; 10 µM 72.6% | SF-295 CNS; 1 µM 103% | SF-295 CNS; 10 µM 94.7% | SF-539 CNS; 1 µM 87.9% | SF-539 CNS; 10 µM 78.4% | UACC-257 melanoma; 1 µM 91% | UACC-257 melanoma; 10 µM 96.1% | M14 melanoma; 1 µM 92.2% | M14 melanoma; 10 µM 65%

O=C(c1ccc(Cl)cc1)C1[C@H](c2ccccc2Cl)[C@@H](c2ccccc2)NC12C(=O)Nc1ccc(Cl)cc12 (stereo partly drawn)
active: NCI-H23 lung; 10 µM unless noted -70.1% | NCI-H226 lung; 10 µM unless noted -86.1% | NCI-H322M lung; 10 µM unless noted -22.1% | HOP-62 NSCLC; 10 µM unless noted -72.4% | NCI-H460 lung; 10 µM unless noted -69.2% | HOP-92 NSCLC; 10 µM unless noted -75.6% | NCI-H522 lung; 10 µM unless noted -50.6% | A549/ATCC NSCLC; 10 µM unless noted -23% | 786-0 renal; 10 µM unless noted -54.5% | COLO 205 colon; 10 µM unless noted -91.4% | DU-145 prostate; 10 µM unless noted -28.5% | K-562 leukemia -45.1% | MALME-3M melanoma; 10 µM unless noted -39.5% | MDA-MB-231 breast; 10 µM unless noted -96.1% | RXF 393 renal; 10 µM unless noted -93.1% | SF-268 CNS; 10 µM unless noted -36.6% | SF-295 CNS; 10 µM unless noted -85.9% | SF-539 CNS; 10 µM unless noted -78.4% | UACC-257 melanoma; 10 µM unless noted -15.5%

CC(=O)c1ccc2c(N)c(C(=O)Nc3ccc(C(F)(F)F)cc3)sc2n1
inactive: NCI-H23 lung; 10 µM unless noted 41.7% | NCI-H226 lung; 10 µM unless noted 59.1% | NCI-H322M lung; 10 µM unless noted 83.2% | HOP-62 NSCLC; 10 µM unless noted 58.6% | NCI-H460 lung; 10 µM unless noted 72.8% | HOP-92 NSCLC; 10 µM unless noted 67.1% | NCI-H522 lung; 10 µM unless noted 59.8% | A549/ATCC NSCLC; 10 µM unless noted 78.5% | 786-0 renal; 10 µM unless noted 78.1% | COLO 205 colon; 10 µM unless noted 83.4% | DU-145 prostate; 10 µM unless noted 82.2% | K-562 leukemia 20% | MALME-3M melanoma; 10 µM unless noted 26.4% | MDA-MB-231 breast; 10 µM unless noted 68.3% | RXF 393 renal; 10 µM unless noted 85.8% | SF-268 CNS; 10 µM unless noted 85.2% | SF-295 CNS; 10 µM unless noted 38.1% | SF-539 CNS; 10 µM unless noted 71.1% | UACC-257 melanoma; 10 µM unless noted 59.5%

CC/C(=C(\c1ccc(O)cc1)c1ccc(OCCN(C)C(=O)COCCNC(=O)Cc2ccc3c(c2)CN([C@@H]2CCC(=O)NC2=O)C3=O)cc1)c1ccccc1
active: NCI-H226 lung; 10 µM 6.46% | HOP-92 NSCLC; 1 µM 8.46% | HOP-92 NSCLC; 10 µM -0.223% | MALME-3M melanoma; 10 µM -13.3% | MDA-MB-231 breast; 1 µM -5.08% | MDA-MB-231 breast; 10 µM -26.3%
inactive: NCI-H23 lung; 1 µM 102% | NCI-H23 lung; 10 µM 86.6% | NCI-H226 lung; 1 µM 77.4% | NCI-H322M lung; 1 µM 77.5% | NCI-H322M lung; 10 µM 37.9% | HOP-62 NSCLC; 1 µM 72% | HOP-62 NSCLC; 10 µM 16.2% | NCI-H460 lung; 1 µM 124% | NCI-H460 lung; 10 µM 106% | NCI-H522 lung; 1 µM 92.2% | NCI-H522 lung; 10 µM 95.3% | A549/ATCC NSCLC; 1 µM 95.7% | A549/ATCC NSCLC; 10 µM 75.2% | 786-0 renal; 1 µM 94% | 786-0 renal; 10 µM 90.6% | COLO 205 colon; 1 µM 72.2% | COLO 205 colon; 10 µM 33.8% | DU-145 prostate; 1 µM 103% | DU-145 prostate; 10 µM 104% | MALME-3M melanoma; 1 µM 24.7% | RXF 393 renal; 1 µM 100% | RXF 393 renal; 10 µM 99.4% | SF-268 CNS; 1 µM 77% | SF-268 CNS; 10 µM 51.8% | SF-295 CNS; 1 µM 103% | SF-295 CNS; 10 µM 81.9% | SF-539 CNS; 1 µM 78.3% | SF-539 CNS; 10 µM 55.1% | UACC-257 melanoma; 1 µM 96.4% | UACC-257 melanoma; 10 µM 95.4%

Source: PubChem BioAssay (NCI)
